Measurements as given in PubChem BioAssay (Tox21).
Results filed as inconclusive are left out. A call without a number means that no potency is given here. A number with no mark means an inactive call. Calls of active or inactive are those of the source. Calls follow the shape of the dose curve; as a rule, active = well fitted cell-killing curve with a large enough effect in the repeat runs; inconclusive = weak or mixed curves, or effect the other way; inactive = flat fitted curve, though single readings scatter.

Experiment: Caspase-3/7 induction in HepG2 cells by small molecules, qHTS cell viability counter screen (AID 1346981); also: nearly all actives have a fitted effect of over 30% in size
Conditions: CellTiter-Fluor fluorescence, 17 h; series mostly up to 92.4 µM
Method in brief: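 CellTiter-Fluor fluorescence measured viability in the same wells used for Caspase-Glo 3/7. HepG2 (wild type) at 2,000 cells/well were pre-incubated 5 hr, dosed, and given reagent at 16 hr, with 1 hr further at 37C.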
Potency is read from the fitted curve at half-maximal effect.

SMILES	Potency	activity change, negative = cytotoxicity
c1ccc(CCCc2ccncc2)cc1	inactive	–
CCN(CC)c1ccc(C(=C2C=CC(=[N+](CC)CC)C=C2)c2ccc(S(=O)(=O)O)cc2S(=O)(=O)[O-])cc1	19.3 µM (active)	–
CC(C)(O)CCc1ccccc1	inactive	–
CC(=O)OCC(C)C	inactive	–
CC(C)(O)c1coc(S(=O)(=O)NC(=O)Nc2c3c(cc4c2CCC4)CCC3)c1	inactive	–
CCCCCCCCCCCCCCCC(=O)OCC	inactive	–
CN1C(CSCC(F)(F)F)Nc2cc(Cl)c(S(N)(=O)=O)cc2S1(=O)=O (centres undefined)	inactive	–
CC1C(C)(C)C2=C(C(=O)CCC2)C1(C)C (centres undefined)	inactive	–
CCCCCCCCCCCCCC(=O)OCC(O)CO (centres undefined)	inactive	–
CC(C)C(O)C(C)(C)CO (centres undefined)	inactive	–
Cc1cccc(C)c1NC(=O)c1cc(S(N)(=O)=O)c(Cl)cc1O	inactive	–
CC1CCCC(=O)C1=O (centres undefined)	inactive	–
O=C(NS(=O)(=O)/C=C/c1ccccc1)c1ccc(F)cc1Cl	inactive	–
Nc1ccc(F)cc1	inactive	–
CCOc1ncc(F)c(=O)[nH]1	inactive	–
O=S(=O)(O)CO	inactive	–
CCC(Cl)CC(Cl)C(Cl)C(Cl)C(Cl)C(C)Cl (centres undefined)	–	1.11% [at 19 µM]
O=CNNC=O	inactive	–
CCC(C)(C)C(=O)O	inactive	–
CCOC(=O)C(C)O (centres undefined)	inactive	–

SMILES	Potency	activity change, negative = cytotoxicity
CCC(CO)(CO)CO	inactive	–
CCN(Cc1cccc(S(=O)(=O)O)c1)c1ccc(C(=C2C=CC(=[N+](CC)Cc3cccc(S(=O)(=O)O)c3)C=C2)c2ccccc2S(=O)(=O)[O-])cc1	17.3 µM (active)	–
CCN(CC)c1cccc(O)c1	inactive	–
CCCCCCC(O)CCCCCCCCCCC(=O)OC (centres undefined)	inactive	–
COC(C)(C)OC	inactive	–
CCCCCCCC/C=C/C(=O)O	inactive	–
O=C(O)CO	inactive	–
CCCCOC(=O)CCCCC(=O)OCCCC	inactive	–
CC(=O)NCCO	inactive	–
CSCC[C@H](NC(=O)[C@H](Cc1c[nH]c2ccccc12)NC(=O)CCNC(=O)OC(C)(C)C)C(=O)N[C@@H](CC(=O)O)C(=O)N[C@@H](Cc1ccccc1)C(N)=O	inactive	–
FC(F)(F)C(F)(F)C(F)(F)C(F)(F)CCI	inactive	–
COC1CCC=CO1 (centres undefined)	inactive	–
CCc1ccc(C)cc1	inactive	–
O=C(O)CCS	inactive	–
CC(C)C(=O)OCCOc1ccccc1	inactive	–
[Cl][Nd]([Cl])[Cl]	inactive	–
NC(=O)CCCCC(N)=O	inactive	–
CC(C)N(C)C	inactive	–
Cc1oc(=O)oc1COC(=O)[C@@H]1N2C(=O)[C@@H](NC(=O)[C@H](N)c3ccccc3)[C@H]2SC1(C)C	inactive	–
